A short description of test [1]: cAMP Responsive Elements (CRE) small molecule antagonists, cell-based qHTS assay: qHTS cell viability counter screen (AID 2060913). Further: nearly all actives have a fitted effect of over 40% in size. In outline: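 Steps: cells plated and held 18 hrs at 37 C/5% CO2; compounds and NKH477 (0.25 uM final) added; 3 hrs incubation; reporter substrate read; CellTiter-Glo added to measure cytotoxicity by luminescence.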
Test [2] can be described thus: cAMP Responsive Elements (CRE) small molecule agonists, cell-based qHTS assay: qHTS cell viability counter screen (AID 2060914).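 Further: viability read after 3 h of compound exposure; nearly all actives have a fitted effect of over 50% in size.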 The gist of the method:
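Cells are seeded and incubated 18 h, treated with compounds in DMSO for 3 h, read for the bla reporter, then given CellTiter-Glo; luminescence is measured after 30 min at room temperature.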

This is an account of results in PubChem BioAssay (Tox21).

Where “and” joins values, the source holds several entries; their conditions need not be identical. Equal entries are not always repeated. Records with an inconclusive call do not appear. Unmarked numbers belong to inactive results. Calls of active or inactive are those of the source. The call rests on the fitted dose curve; in most records, active means well fitted cell-killing curve with a large enough effect in the repeat runs; inconclusive means weak or mixed curves, or effect the other way; inactive means flat fitted curve, though single readings scatter.
On the % scale 0 is the no-effect control and ±100 the full control effect; potency means the concentration at half of the fitted maximal effect.

On to `COc1ccc(S(=O)(=O)Nc2nnc(CC(C)C)s2)cc1`, for which the Potency result in test [1] and in test [2] was “inactive” throughout.

In the case of `COCCc1ccccn1`, the Potency entry in test [1] and in test [2] was “inactive” throughout.

For the molecule `O=c1c(O)c(O)c1=O`, the Potency entry in test [1] and in test [2] was “inactive” each time.

Turning to `C[n+]1ccn(Cc2ccccc2)c1`, the Potency result in test [1] and in test [2] was “inactive” in each case.

With `CCCCCCS`, the Potency result in test [1] and in test [2] was “inactive” in each case.

For `Cc1cccc(O)c1N`, the Potency entry in test [1] and in test [2] was “inactive” each time.

In the case of `CN(C)N=Nc1ccccc1`, the Potency result in test [1] and in test [2] was “inactive” throughout.

Regarding `C/C=C/C=C/CO`, the Potency result in test [1] and in test [2] was “inactive” each time.

On to `Oc1ccccc1C=NCc1ccccc1`, for which the Potency result in test [1] and in test [2] was “inactive” each time.

Take `Cc1cc(O)c(C)c(C)c1O`: the Potency result in test [1] and in test [2] was “inactive” throughout.

With `COC(=O)c1cc(Cl)cc(Cl)c1`, the Potency result in test [1] and in test [2] was “inactive” in each case.

In the case of `CC1OCCC1=O` (configuration not stated), the Potency result in test [1] and in test [2] was “inactive” in each case.

Regarding `CC(=O)Oc1ccc(C(C)=O)cc1`, the Potency result in test [1] and in test [2] was “inactive” throughout.

As to `CCC/C=C/C=O`, the Potency entry in test [1] and in test [2] was “inactive” each time.

As for `CS(=O)(=O)c1ccc(-c2cn3ccccc3n2)cc1`, in test [1], the Potency is 26.6 µM (active). Also, the Potency entry in test [2] was “inactive”.

Consider `Cc1ccc(N/N=c2\c(=O)cc/c(=N\Nc3ccc(S(=O)(=O)O)cc3)c2=O)c(C)c1`, for which the Potency result in test [1] and in test [2] was “inactive” each time.

For the molecule `Cc1ncc(CSSCc2cnc(C)c(O)c2CO)c(CO)c1O`, the Potency entry in test [1] and in test [2] was “inactive” each time.

Turning to `CC(=O)CC(=O)Nc1ccccc1`, the Potency entry in test [1] and in test [2] was “inactive” in each case.

As to `O=P(O)(O)OCC(O)CO` (configuration not stated), the Potency entry in test [1] and in test [2] was “inactive” in each case.

For the molecule `Cn1cnc2c1c(=O)[nH]c(=O)n2C`, the Potency entry in test [1] and in test [2] was “inactive” throughout.

For the molecule `CN1CCN(CC(=O)N2c3ccccc3C(=O)Nc3cccnc32)CC1`, in test [1], the viability change, negative = cytotoxic was 8.13% [at 8.39 µM]. The activity change, negative = cytotoxicity in test [2] was 0.984% [at 8.39 µM].

Regarding `CN=C(NC#N)Nc1ccc(C2=NNC(=O)CC2C)cc1` (configuration not stated), the Potency entry in test [1] and in test [2] was “inactive” in each case.

On to `OC(CCN1CCCC1)(c1ccccc1)C1CCCCC1` (configuration not stated), for which the Potency entry in test [1] and in test [2] was “inactive” each time.

With `CC(=O)O[C@@H]1CC2C3CCc4cc(OC(=O)c5ccccc5)ccc4C3CCC2(C)[C@H]1OC(C)=O` (some centres not stated), the Potency result in test [1] and in test [2] was “inactive” throughout.

On to `CCO[Si](CCCCl)(OCC)OCC`, for which the Potency entry in test [1] and in test [2] was “inactive” each time.

`CC(CCO)CCc1ccccc1` (configuration not stated): the Potency result in test [1] and in test [2] was “inactive” each time.

For `CCCCCCC(=O)c1ccccc1`, the Potency result in test [1] and in test [2] was “inactive” in each case.

Consider `CC(C)(N)C#N`, for which the Potency result in test [1] and in test [2] was “inactive” in each case.

`CN1CCN(c2c(F)cc3c(=O)c(C(=O)O)cn4c3c2OCN4C)CC1`: in test [1], the viability change, negative = cytotoxic was 3.45% [at 18.9 µM]. Moreover, the activity change, negative = cytotoxicity in test [2] was 10.7% [at 18.9 µM].

Take `N[C@@H](Cc1cc(I)c(O)c(I)c1)C(=O)O`: the Potency result in test [1] and in test [2] was “inactive” in each case.

Take `O=C(O)c1cc(=O)[nH]c(=O)[nH]1`: the Potency entry in test [1] and in test [2] was “inactive” throughout.

On to `O=CCCc1ccccc1`, for which the Potency result in test [1] and in test [2] was “inactive” throughout.

As to `CCCCCCCCCCCCCC[N+](C)(C)Cc1ccccc1`, the Potency in test [1] is 55.3 µM (active) and 26.6 µM (active) and 15.8 mM (active); in test [2], 22 µM (active) and 11.9 µM (active).

Consider `C/C=C/c1ccc(OCC)c(O)c1`, for which the Potency entry in test [1] and in test [2] was “inactive” each time.

For the molecule `C=O`, the Potency result in test [1] and in test [2] was “inactive” throughout.

As to `Cc1cccc(N(C)C(=S)Oc2ccc3ccccc3c2)c1`, the Potency entry in test [1] and in test [2] was “inactive” in each case.

As to `CCCCC(CC)COC(=O)COc1ccc(Cl)cc1Cl` (configuration not stated), the Potency result in test [1] and in test [2] was “inactive” throughout.

For the molecule `CC[C@H]1CN2CCc3cc(OC)c(OC)cc3[C@@H]2C[C@@H]1C[C@H]1NCCc2cc(OC)c(OC)cc21`, the Potency result in test [1] and in test [2] was “inactive” each time.

As to `COc1cc(Cc2cnc(N)nc2N)cc(OC)c1OC`, the Potency entry in test [1] and in test [2] was “inactive” each time.

For the molecule `c1ccc(CCCc2ccncc2)cc1`, the Potency entry in test [1] and in test [2] was “inactive” in each case.

For the molecule `CCCCNc1ccc(NCCCC)c2c1C(=O)c1ccccc1C2=O`, the viability change, negative = cytotoxic in test [1] was 6.2% [at 18.9 µM]. Also, in test [2], the activity change, negative = cytotoxicity is -7.45% [at 18.9 µM].

With `Cc1ncc[nH]1`, the Potency result in test [1] and in test [2] was “inactive” each time.

Consider `O=C1CCCCCCCCCCC(=O)OCCO1`, for which the Potency entry in test [1] and in test [2] was “inactive” each time.

With `OCC(O)CO`, the Potency entry in test [1] and in test [2] was “inactive” each time.

Regarding `CCCCCCCCCCCCCCC1CO1` (configuration not stated), the Potency entry in test [1] and in test [2] was “inactive” each time.

Consider `CCN(Cc1cccnc1)C(=O)c1cccc(Cl)c1[C@]1(C)C(=O)N(Cc2ccc(OC)cc2OC)c2ccc(Cl)cc21`, for which the Potency entry in test [1] and in test [2] was “inactive” in each case.

As for `CCC/C=C(\C=O)CC`, the Potency entry in test [1] and in test [2] was “inactive” throughout.

Consider `O=C(O)c1ccccc1S`, for which the Potency result in test [1] and in test [2] was “inactive” each time.

For `CCCCCCCCCCCCCCCCCBr`, the viability change, negative = cytotoxic in test [1] is 1.85% [at 18.9 µM]. Also, in test [2], the activity change, negative = cytotoxicity was 1.37% [at 18.9 µM].

Turning to `OC1(c2ccccc2)CCNCC1`, the Potency entry in test [1] and in test [2] was “inactive” throughout.

For `CCCCCCOC(=O)CCCCCCCC(=O)OCCCCCC`, the Potency entry in test [1] and in test [2] was “inactive” in each case.

Turning to `CC1(C)O[C@@H]2C[C@H]3[C@@H]4C[C@H](F)C5=CC(=O)C=C[C@]5(C)[C@@]4(F)[C@@H](O)C[C@]3(C)[C@]2(C(=O)CO)O1`, the Potency result in test [1] and in test [2] was “inactive” each time.

`CC1=C(/C=C/C(C)=C/C=C/C(C)=C/C(=O)O)C(C)(C)CCC1`: the Potency entry in test [1] and in test [2] was “inactive” in each case.

With `CC12CCC(C1)C(C)(C)C2O` (configuration not stated), the Potency result in test [1] and in test [2] was “inactive” throughout.

On to `CC(C)n1c(/C=C/[C@@H](O)C[C@@H](O)CC(=O)O)c(-c2ccc(F)cc2)c2ccccc21`, for which the Potency entry in test [1] and in test [2] was “inactive” throughout.

For the molecule `CCCCC(CC)COC(=O)/C=C\C(=O)OCC(CC)CCCC` (configuration not stated), the Potency result in test [1] and in test [2] was “inactive” throughout.
